The entries come from a sample that favours hits as a whole.
HTT aggregate – inhibitors of mutant huntingtin aggregate formation in PC12 cells. PC12 HttQ103-GFP aggregates, Acumen cytometry, 40 h. Potency, µM (series often up to 46.1 µM), without a hit: top-dose activity change, negative = inhibition, most hits filed as inhibitors. 1.1% of 220,000 active; further: on the % scale 0 is the no-effect control and ±100 the full control effect; nearly all actives have a fitted effect of over 60% in size
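Steps: seed 1500 PC12 HTTQ103-GFP cells/well; add tebufenozide, 100 nM final; add compound titration; add ATPLite reagent; quantify GFP aggregates by laser scanning cytometry.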
HTT ATP protect – cytoprotection in Huntington HTT-Q103 PC12 cell model; PC12 HTT-Q103 induced, cytoprotection, ATP luminescence, 40 h; Potency, µM (titrated, usually from 56.4 µM), inactives show cytoprotection (ATP increase), actives largely listed as activators; 0.14% of 230,000 active; further: % of control where 0% means no effect; nearly all actives have a fitted effect of over 45% in size
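PC12 cells with ecdysone-inducible HTT exon 1 Q103-GFP, induced with 100 nM tebufenozide and co-treated with library compounds in a dose series (1536-well, 1500 cells/well). Cytoprotection read as ATP content by ATPlite luminescence.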
Epigenetic derep – derepresses silenced GFP reporter in murine cells | 0.2% of 280,000 active | AID 1865 | murine LDR cells, GFP reporter derepression, 30 h | Potency, µM (titrated, usually from 53.9 µM), for the others: at the highest dose GFP activation, hits mostly activators; further: % of control where 0% means no effect; nearly all actives have a fitted effect of over 60% in size
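GFP-positive cell count by laser-scanning cytometry (objects 20–120 um) after 30 h, 37 C compound exposure of murine LDR cells; reporter is CMV-GFP integrated at a silenced locus, inducible by HDAC or DNMT inhibitors.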
PINK1 modulator – modulators of PINK1 expression | PINK1 immunofluorescence, high-content cytometry, 24 h | Potency, µM (doses to about 76.6 µM), without a hit: top-dose activation (PINK1 increase), hits mostly activators | 0.2% of 410,000 active; active means well fitted activation curve with a large enough effect; inconclusive means small, poorly fitted or top-dose-only effect; cell line not stated here; further: % of control where 0% means no effect; nearly all actives have a fitted effect of over 65% in size
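Fluorescence from anti-PINK1 antibody, together with nuclear and cell stains, was scanned on a laser-scanning cytometer. Before staining, stable-line cells were incubated 24 hours with compounds at 5 concentrations; primary antibody 12 h at 10 degrees C.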
* marks the source's active call; other numbers are inactive results; u = inconclusive; x = not tested or not shown; ! = a repeat was not active; [ ] = another dose, or the depositor's remark. Unless noted, the call rests on the fitted dose curve; in most records, active means well fitted curve in the direction sought with a large enough effect; inconclusive means small, poorly fitted or top-dose-only effect, or another doubt; inactive means no such curve, though single readings can be large; an effect the other way counts as inactive or inconclusive. Potency means the concentration at half of the fitted maximal effect.

SMILES	HTT aggregate	HTT ATP protect	Epigenetic derep	PINK1 modulator
O=C(NNC(=O)C1CCN(S(=O)(=O)c2ccc(Cl)cc2)CC1)c1ccc(S(=O)(=O)N2CCCCC2)cc1	25.1µM*	10.3%[10 µM]	-3.2%	21.1%
CC(=O)N/N=C/c1ccc([N+](=O)[O-])o1	31.6µM*	-366.8%	x	x
COc1ccc(N2CCn3c2nc2c3c(=O)n(CCc3ccccc3)c(=O)n2C)c(OC)c1	10.8%	-9.2%	9.6%	x
Cc1ccc([C@@H]2CC=C(C(=O)O)CN2S(=O)(=O)c2ccc(C)cc2)cc1	x	x	x	1.0%
CN(c1cccc(Cl)c1)S(=O)(=O)c1cccc(C(=O)Nc2nc3ccccc3[nH]2)c1	20µM*	6.9%[1.9 µM]	2.0%	-0.5%
COc1ccc(CNCc2cccc(Oc3ccccc3)c2)cc1	2.82µM*	-54.3%	-1.1%	12.5%
CC(=O)NC1=NN(C(C)=O)C(C)(CS(=O)(=O)c2ccc(Cl)cc2)S1 (centres undefined)	-9.1%	-12.7%[1.9 µM]	0.0%	-1.9%
CSc1nnc(-c2ccc(S(=O)(=O)N3CCCCC3)cc2)o1	x	x	x	0.9%
COc1cccc(/C=N/NC(=O)c2cc(-c3cccn3C)n[nH]2)c1O	1.78µM*	-48.2%[10 µM]	-3.2%	0.5%
COc1ccc(CNCc2cccc(C)c2)cc1	x	x	x	1.6%
C=CC[n+]1c(-c2ccc(OC)cc2)csc1NNC(=O)Nc1ccccc1	10µM*	28.4%	1.2%	1.2%[38.3 µM]
COc1ccccc1C(=O)N1c2ccccc2Sc2ccccc21	-0.4%	x	-1.9%	-2.4%
N#Cc1c(F)cccc1NCc1cccnc1	x	x	x	-1.1%
CCOC(=O)c1c(NS(=O)(=O)c2cccc(OC)c2)sc2c1CCC2	-6.4%	14.1µM*	1.1%	-1.8%[38.3 µM]
COc1ccccc1NC(=O)c1ccccc1NS(=O)(=O)c1cccs1	-28.8%	19.2%[10 µM]	-0.4%	5.3%
CC(C)CN(C(=O)COC(=O)c1ccc([N+](=O)[O-])s1)c1c(N)n(Cc2ccccc2)c(=O)[nH]c1=O	x	x	x	39.8µM*
Cn1c(=O)c2c(ncn2CCO)n(C)c1=O	4.2%	2.51µM*!	2.4%	3.3%
CCCOc1ccc(CSc2nc3ccccc3[nH]2)cc1	7.94µM*	-87.1%	-2.1%	-3.0%[38.3 µM]
COc1ccc(-n2cnnc2SCC(=O)Nc2nc(C)c(Cl)cc2Cl)cc1	14.0%	32.8%	0.0%	1.2%
O=C(Nc1nc2c(Cl)cccc2s1)c1ccc(Br)o1	-4.7%	-1.4%	1.0%	14.1µM*
O=Nc1c(-c2c(O)[nH]c3ccccc23)[nH]c2ccccc12	x	1.26µM*!	-0.1%	x
COc1ccc(C(=O)Nc2ccccc2)cc1S(=O)(=O)Nc1ccc(Br)cc1	x	x	-0.8%	7.5%
c1ccc2c(c1)oc1c(NCc3ccc4c(c3)OCO4)ncnc12	11.2µM*	4.1%[10 µM]	0.0%	-1.1%
COC(=O)C1=C(C)OC(N)=C(C#N)C1c1cc2cc(C)ccc2nc1Cl (centres undefined)	-3.4%[9.22 µM]	-4.1%[10 µM]	-4.2%	-1.0%
Nc1nnnn1/N=C/c1ccccc1Cl	x	x	x	-1.4%
SMILES	HTT aggregate	HTT ATP protect	Epigenetic derep	PINK1 modulator
Cc1ccc(/C=C2/NC(=O)N(Cc3ccccc3F)C2=O)s1	39.3%	-46.1%	3.55µM*	11.7%
CN(C(=O)c1ccc(Br)o1)C1CCS(=O)(=O)C1 (centres undefined)	x	x	x	-0.2%
CN(C)c1ccc(/C=C\C=C/c2ccnc3ccccc23)cc1	x	x	x	11.2µM*
Cc1nn(-c2ccccc2)c(N)c1Sc1ccccc1[N+](=O)[O-]	3.55µM*	2.4%[10 µM]	0.0%	0.8%
COc1ccc(NC(=O)CC(C)S(=O)(=O)c2ccc3c(c2)NC(=O)CO3)cc1OC (centres undefined)	x	x	-1.1%	0.7%
Cc1ccc(NC(=O)c2ccccc2NS(=O)(=O)c2ccc(Cl)s2)cc1S(=O)(=O)N1CCOCC1	u	x	-1.0%	39.8µM*
Cc1cc(N/N=C/c2c(O)ccc3ccccc23)nc(-c2ccccc2O)n1	10µM*	26.7%[10 µM]	1.0%	44.7µM*
CCCN(CC(=O)Nc1ccc(Cl)cc1Cl)C(=O)CC(NC(C)=O)c1ccccc1 (centres undefined)	x	x	x	-3.4%
CN(C)c1ccc(NC(=O)COC(=O)CCC(=O)c2ccc(F)cc2)cc1	11.2%	-10.5%	3.7%	5.5%[38.3 µM]
CSc1nc2nc3c(cn2n1)C(=O)CC(c1ccccc1)C3 (centres undefined)	8.3%	2.4%	-4.8%	-4.4%[38.3 µM]
CCCn1c2c(c(=N)c3c1CCC3)CCC2	u	15.7%[10 µM]	-4.1%	0.9%
CC(C)(C)CC(C)(C)c1ccc(OCCOCC[N+](C)(C)Cc2ccccc2)cc1	28.2µM*	-226.7%	0.0%	-0.3%
CCCN(CCC)CC(O)Cn1cc(/C=C/C(=O)c2ccc(Br)cc2)c2ccccc21 (centres undefined)	x	x	15.8µM*	-3.9%
CN(N=O)c1ccc(/C=C\c2ccnc3ccccc23)cc1	x	-6.4%[10 µM]	x	x
C[n+]1ccc(/C=C/c2ccc(Br)cc2)cc1	-24.4%	-18.0%	-1.0%	u
COc1ccc(C=NNc2ccc([N+](=O)[O-])cn2)cc1	x	x	x	11.2µM*
Cc1cccc(C)c1Nc1sc(C(=O)c2ccccc2)c(N)c1C(=O)Nc1ccc(F)cc1	x	x	-0.5%	44.7µM*
O=S(=O)(Nc1ccc(N2CCOCC2)cc1)c1cc(Cl)ccc1Cl	x	x	x	1.4%
CNc1cc([N+](=O)[O-])ccc1N/C=C/C(=O)c1ccc2c(c1)OCO2	21.0%	x	-3.0%	14.1µM*
CCOC(=O)N1CCN(S(=O)(=O)c2ccc(C(=O)Nc3nnc(CSC)o3)cc2)CC1	-15.0%	0.4%[10 µM]	-3.0%	0.5%
CSc1ncc(C(=O)Nc2ccccc2C(=O)c2ccccc2)c(C)n1	x	x	-1.2%	1.6%
Cc1nc2c3cc(Cl)ccc3n(CCN3CCCCC3)c2s1	14.2%	-54.8%	6.8%	3.98µM*
Cc1cccc(-n2ncc3c(NCc4cccs4)ncnc32)c1	11.2µM*	-28.6%	6.9%	10.3%[38.3 µM]
COC(=O)CCN(C(=O)c1ccc(C)c([N+](=O)[O-])c1)c1ccccn1	16.1%	x	2.6%	2.5%
Cc1nonc1NC(=O)CSc1nc2c(C)cccc2cc1C#N	3.2%	-12.7%	15.8µM*	44.7µM*
SMILES	HTT aggregate	HTT ATP protect	Epigenetic derep	PINK1 modulator
CCCN1C(C(=O)c2ccccc2)=C(OC(=O)COc2ccccc2)c2ccccc2S1(=O)=O	x	x	5.6%	2.3%
Cc1ccccc1C(=O)N/N=C/c1ccc([N+](=O)[O-])s1	25.1µM*	-58.4%	-0.7%	u
CN(C)c1ccc(/C=C/c2ccc3ccccc3[n+]2C)cc1	2.51µM*	-71.5%[10 µM]	2.1%	u
Cc1[nH]nc2c1/C(=N/O)CC(c1ccccc1)C2 (centres undefined)	12.6µM*	-31.5%	-1.0%	x
N#CC(C#N)=C1C=C2C=C(N3CCOCC3)CCC2CC1 (centres undefined)	1.26µM*	7.9%[10 µM]	10µM*	15.8µM*
O=C(Nc1cccc(S(=O)(=O)N2CCCCCC2)c1)c1cc(=O)c2ccccc2o1	20µM*	-38.9%	-5.1%	1.4%
Cc1cc(C(N)=O)c2ccccc2n1	-2.9%	-26.1%	4.3%	x
CCOc1c2c(c(-c3ccc4c(c3)OCO4)c3cc(OC)c(OC)cc13)C(=O)OC2	x	x	x	14.1µM*

Bioassay records as filed in PubChem.
